From PubChem BioAssay (NCI)
The panel holds about 79,000 compounds, 15% with a hit somewhere; the sample as a whole holds those more often. Values without a mark were called inactive. Activity calls are given as the source filed them. Rule as the data show it: active = growth inhibition above about 70%; inactive = the rest.

What was measured:
[1] = NCI Yeast Anticancer Drug Screen. Data for the rad50 strain (AID 155);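 also: 0% = growth of vehicle-only cultures of the same strain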; details: S. cerevisiae rad50 strain growth inhibition, hits give high values
Summary of the method: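 Growth of the mutant yeast was measured after compound exposure and referenced to vehicle-treated cultures.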

[2] = NCI Yeast Anticancer Drug Screen. Data for the mec2-1 strain (AID 157); details: S. cerevisiae mec2-1 strain, hits give high values
Summary of the method: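 Readout is yeast growth inhibition, normalised to vehicle-treated controls, in the mec2-1 strain exposed to compound.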

[3] = NCI Yeast Anticancer Drug Screen. Data for the sgs1 mgt1 strain (AID 161);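 also: 0% = growth of cultures given vehicle only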; details: S. cerevisiae sgs1 mgt1 strain, hits give high values
Summary of the method: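 Percent growth inhibition was derived by comparing compound-exposed mutant yeast with vehicle-exposed cultures. The strain carries alterations in DNA damage repair.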

[4] = NCI Yeast Anticancer Drug Screen. Data for the cln2 rad14 strain (AID 165);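 also: 0% = growth equal to vehicle treated cultures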; details: S. cerevisiae cln2 rad14 strain, hits give high values
Summary of the method: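 Relative to vehicle controls, growth inhibition of compound-treated cln2 rad14 yeast was recorded.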

[5] = NCI Yeast Anticancer Drug Screen. Data for the bub3 strain (AID 167); details: S. cerevisiae bub3 mutant strain, hits give high values
Summary of the method: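 Whole-cell yeast assay. The mutant strain was incubated with compounds, and growth inhibition was determined by comparison with vehicle-treated cells.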

[6] = NCI Yeast Anticancer Drug Screen. Data for the mlh1 rad18 strain (AID 175); details: S. cerevisiae mlh1 rad18 strain growth inhibition, hits give high values
Summary of the method: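 Test agents were incubated with a yeast strain of defined genotype (DNA damage repair defect). Inhibition of growth was derived by comparison with vehicle-exposed cultures.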

[7] = at 5.0 µM (retest, dose inferred, filed as 0.5)
[8] = at 50.0 µM (retest, dose inferred, filed as 5.0)

Row | Compound | growth inhibition [1, 7] | growth inhibition [1, 8] | growth inhibition ([1]; at 50.0 µM) | growth inhibition [2, 7] | growth inhibition [2, 8] | growth inhibition ([2]; at 50.0 µM) | growth inhibition [3, 7] | growth inhibition [3, 8] | growth inhibition ([3]; at 50.0 µM) | growth inhibition [4, 7] [%] | growth inhibition [4, 8] | growth inhibition ([4]; at 50.0 µM) | growth inhibition [5, 7] | growth inhibition [5, 8] | growth inhibition ([5]; at 50.0 µM) | growth inhibition [6, 7] | growth inhibition [6, 8] | growth inhibition ([6]; at 50.0 µM)
1 | S=C(Nc1ccccn1)c1ccccn1 | -3% | 9% | 23.9% | 6% | 21% | 50.3% | 2% | 43% | 69% | -11 | -7% | 18.6% | 3% | 33% | 55.8% | 3% | 46% | 51.4%
2 | O=C(Nc1ccc(S(=O)(=O)NC2CCCCC2)cc1)OC1CCCCCCC1 | 69% | 74% (active) | 72% (active) | 99% (active) | 81% (active) | 53.2% | 72% (active) | 40% | 77.6% (active) | 12 | 75% (active) | 75% (active) | 92% (active) | 79% (active) | 67% | 90% (active) | 58% | 76.7% (active)
3 | Cc1cc(I)ccc1NC(=S)Nc1ccccc1F | -3% | 62% | 90.7% (active) | -4% | 79% (active) | 90.5% (active) | -3% | 41% | 86.5% (active) | -19 | 45% | 70% (active) | 5% | 86% (active) | 95.1% (active) | -4% | 68% | 90.7% (active)
4 | O=C(Cc1c[nH]c2ccccc12)N/N=C/c1ccc(Cl)cc1[N+](=O)[O-] | -5% | 73% (active) | 39.8% | 1% | 88% (active) | 20.4% | -4% | 94% (active) | 36.6% | -5 | 89% (active) | 38.8% | -3% | 93% (active) | 19.5% | 13% | 90% (active) | 66.7%
5 | Nc1nnc(-c2cc(=O)c3cc(Cl)ccc3o2)s1 | -1% | 13% | 60% | -1% | 8% | 20.4% | -2% | 6% | 20.1% | -2 | 11% | 10.7% | 3% | 11% | 22.4% | -1% | 10% | 10.4%
6 | CC(c1ccccc1)[P+](c1ccccc1)(c1ccccc1)c1ccccc1 (configuration not stated) | 5% | 97% (active) | 97.8% (active) | 13% | 97% (active) | 97.5% (active) | 11% | 98% (active) | 97.7% (active) | -4 | 95% (active) | 96.8% (active) | 6% | 99% (active) | 96.1% (active) | 16% | 97% (active) | 98% (active)
7 | CC(C)=CCc1c2c(c(O)c3c(=O)c(-c4ccc(O)cc4O)coc13)C=CC(C)(C)O2 | -20% | 95% (active) | 83.2% (active) | -13% | 97% (active) | 86% (active) | -11% | 95% (active) | 85.9% (active) | 15 | 97% (active) | 83.2% (active) | 26% | 96% (active) | 81.2% (active) | 7% | 95% (active) | 84.7% (active)
8 | COC(=O)N(C[C@@H]1C=CCCC1)c1ccccc1I | 29% | 66% | 88.3% (active) | 29% | 61% | 91.2% (active) | 26% | 63% | 89.6% (active) | 29 | 34% | 87.5% (active) | 47% | 74% (active) | 91% (active) | 41% | 70% (active) | 89.9% (active)
9 | COc1ccc2c(c1)CCc1c(CO)c(COC(=O)NC(C)C)n(C)c1-2 | 87% (active) | 90% (active) | 95.8% (active) | 98% (active) | 91% (active) | 97.7% (active) | 96% (active) | 92% (active) | 96.5% (active) | 3 | 85% (active) | 93.5% (active) | 5% | 40% | 79.3% (active) | 59% | 93% (active) | 88.8% (active)
10 | COc1ccc(/C=N/NS(=O)(=O)c2ccc(C)cc2)cc1 | 13% | 83% (active) | 94.2% (active) | -5% | 97% (active) | 67.9% | 6% | 98% (active) | 91.7% (active) | 18 | 96% (active) | 45.4% | 23% | 94% (active) | 46.3% | 46% | 98% (active) | 97.3% (active)
11 | Oc1c(Cl)cc(Cl)cc1C=NCCSc1ccc(Cl)cc1 | 33% | 99% (active) | 92.2% (active) | 30% | 99% (active) | 93.8% (active) | 27% | 99% (active) | 94.8% (active) | 23 | 99% (active) | 93.2% (active) | 45% | 99% (active) | 93.9% (active) | 49% | 99% (active) | 92.7% (active)
12 | NC(=O)N/N=C(/Cc1nc2ccccc2nc1C/C(=N/NC(N)=O)c1cccc2ccccc12)c1cccc2ccccc12 | -1% | 9% | 0.65% | -13% | -7% | 34.4% | -1% | 17% | 16.8% | -5 | 2% | 82.2% (active) | -8% | -10% | 0.15% | -6% | 6% | 8.4%
13 | COc1ccc(Cc2nc3ccc(Cl)cc3[nH]2)cc1 | 4% | 42% | 77% (active) | -4% | 59% | 76.4% (active) | 4% | 78% (active) | 82% (active) | -6 | 14% | 66% | 1% | 44% | 84.3% (active) | 23% | 74% (active) | 86.9% (active)
14 | CC1(C)N=C(N)N=C(N)N1c1cccc(OCc2cccc(N)c2)c1 | -2% | 1% | 15.8% | 12% | -5% | 5.65% | -7% | 1% | -8.35% | 13 | -9% | 65.5% | -20% | -4% | -36.9% | 5% | 1% | 9.1%
15 | Cc1ccc2c(c1)C(O)(c1ccccc1)C(c1ccccc1)C(c1ccccc1)O2 (configuration not stated) | 78% (active) | 83% (active) | 93.9% (active) | 56% | 92% (active) | 94.3% (active) | 69% | 87% (active) | 93.7% (active) | 59 | 62% | 90.4% (active) | 87% (active) | 91% (active) | 89.5% (active) | 66% | 88% (active) | 93.6% (active)
16 | O=[N+]([O-])c1ccc(/C=N/NC2=CS(=O)(=O)C=C2)cc1 | 0% | 17% | 0.8% | -2% | 0% | 2.45% | -5% | 1% | 8.4% | -2 | 0% | 38% | -4% | 5% | 16.7% | -4% | 2% | 1.1%
17 | O=C(CCl)NC(=O)N(/N=C/c1ccco1)c1ccccc1 | -1% | 52% | 44.8% | 3% | 60% | 47% | -4% | 38% | 55.2% | 1 | 24% | -16.1% | 3% | 83% (active) | 59.2% | 3% | 68% | 58%
18 | c1ccc(OCCCOc2ccccc2)cc1 | 4% | 2% | -4.15% | -1% | -4% | 10.8% | 4% | 3% | 13% | 3 | -9% | -5.75% | 7% | 25% | 10.3% | 2% | -1% | 61.9%
19 | O=[N+]([O-])/C(Cl)=C/C(=C1/Nc2ccccc2O1)[N+](=O)[O-] | 17% | 87% (active) | 79.9% (active) | -11% | 47% | 65.6% | -14% | 48% | 72.5% (active) | -12 | 47% | 65.4% | -15% | 53% | 71.2% (active) | 17% | 75% (active) | 69%
